PubChem BioAssay
Unmarked numbers belong to inactive results. No rule for the calls is given here. Where a SMILES comes first, the peptide text is derived from it. The star is where a group is joined. Boc = CC(C)(C)OC(=O)*

molecular target: Pantothenate synthetase (Mycobacterium tuberculosis (strain ATCC 25618 / H37Rv)) (UniProt P9WIL5); experiment: Coupled enzyme confirmation of inhibitors against recombinant Mtb PanC (AID 375); details: coupled enzyme assay; at 10 µM, stronger effect = higher value;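 also: 0% = full reaction with vehicle and 100% = no enzyme background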
Sequence (P9WIL5 whole entry, looked up): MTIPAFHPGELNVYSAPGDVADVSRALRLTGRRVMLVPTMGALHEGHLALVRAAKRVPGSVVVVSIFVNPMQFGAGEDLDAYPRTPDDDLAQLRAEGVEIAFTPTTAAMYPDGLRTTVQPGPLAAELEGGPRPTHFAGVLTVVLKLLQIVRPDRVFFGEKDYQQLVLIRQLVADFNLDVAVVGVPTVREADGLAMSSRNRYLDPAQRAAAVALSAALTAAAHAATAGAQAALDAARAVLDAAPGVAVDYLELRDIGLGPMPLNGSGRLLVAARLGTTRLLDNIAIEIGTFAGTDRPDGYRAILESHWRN

**Q.** COc1ccc(N(CC(=O)N2c3ccccc3CC2C)S(=O)(=O)c2c(C)noc2C)cc1 (stereo not given) was tested. Which inhibition did it give?
**A.** The inhibition was 7%.

**Q.** Which inhibition does the source give for CCOC(=O)N1CCN(C(=O)Nc2ccc3oc(C)nc3c2)CC1 here?
**A.** The inhibition was 7%.

**Q.** For CCOC(=O)N1CCN(Cc2cc(=O)oc3ccc4ccccc4c23)CC1, which inhibition is on record?
**A.** Its inhibition is 6%.

**Q.** Which inhibition does the source give for CCOC(=O)C1=C(C)NC(C)=C(C(=O)OCC)C1C(=O)OC1CCOC1=O (stereo not given) here?
**A.** Its inhibition is 13%.

**Q.** S=c1[nH]nc(Cc2ccccc2)n1Cc1ccco1 was tested. Which inhibition did it give?
**A.** Its inhibition is 0%.

**Q.** COc1ccc(CN(CC(=O)NCc2ccco2)C(=O)CCC(=O)Nc2nccs2)cc1 was tested. Which inhibition did it give?
**A.** Its inhibition is 0%.

**Q.** How did the inhibition turn out when CC(=O)C1=C(O)C(=O)N(c2ccc(C(=O)O)cc2)C1c1ccccc1 (stereo not given) was run?
**A.** The inhibition was 0%.

**Q.** Cc1ccc(Nc2cc(-n3nc(C)cc3C)ncn2)cc1 was tested. Which inhibition did it give?
**A.** Its inhibition is 0%.

**Q.** CCSc1nnc(NC(=O)CSc2ncccn2)s1 was tested. Which inhibition did it give?
**A.** The inhibition was 0%.

**Q.** For CCOP(=O)(c1ccc(N(C)C)cc1)C(O)c1c(Cl)cccc1Cl (stereo not given), which inhibition is on record?
**A.** Its inhibition is 0%.

**Q.** How did the inhibition turn out when Nc1nonc1N1CCCCC1 was run?
**A.** The inhibition was 0%.

**Q.** CCCCCCC(=O)c1c(C)[nH]c(C(=O)OCC)c1C was tested. Which inhibition did it give?
**A.** The inhibition was 1%.

**Q.** Which inhibition does the source give for COc1ccc(-c2noc(CN3C(=O)c4ccccc4C3=O)n2)cc1 here?
**A.** The inhibition was 0%.

**Q.** With Cc1ccc(S(=O)(=O)N(CC(=O)N2CCOCC2)CC(=O)N2CCOCC2)cc1 as the compound, how does the inhibition read?
**A.** The inhibition was 0%.

**Q.** For CCN(CC)CCCN1C(=O)C(O)=C(C(=O)c2ccco2)C1c1ccc(C)o1 (stereo not given), which inhibition is on record?
**A.** Its inhibition is 13%.

**Q.** CC(NC(=O)c1ccco1)C(c1cccs1)N1CCN(c2ccc(F)cc2)CC1 (stereo not given) was tested. Which inhibition did it give?
**A.** Its inhibition is 0%.

**Q.** How did the inhibition turn out when Cc1cc(NC(=O)CSc2ccc3nnc(-c4cccc(F)c4)n3n2)no1 was run?
**A.** The inhibition was 0%.

**Q.** For CCn1c(=S)sc2nc(C)sc21, which inhibition is on record?
**A.** The inhibition was 1%.

**Q.** For CCn1c(=O)c(=O)[nH]c2cc(C(=O)N3CCN(c4ccccc4F)CC3)ccc21, which inhibition is on record?
**A.** Its inhibition is 4%.

**Q.** Which inhibition does the source give for Cc1nc(C)n(C(C)CC(=O)O)n1 (stereo not given) here?
**A.** The inhibition was 0%.

**Q.** For COCCNc1nc(C(C)(C)C)nc2c1nnn2Cc1ccccc1Cl, which inhibition is on record?
**A.** The inhibition was 0%.

**Q.** COc1cccc(-n2c(SCC(=O)Nc3cc(C)on3)nc3c([nH]c4ccccc43)c2=O)c1 was tested. Which inhibition did it give?
**A.** The inhibition was 2%.

**Q.** With O=C(NCc1cccs1)C(Cc1ccccc1)NS(=O)(=O)c1cccs1 (stereo not given) as the compound, how does the inhibition read?
**A.** The inhibition was 8%.

**Q.** For CCOC(=O)c1cccnc1SCC(=O)NC(C)CC (stereo not given), which inhibition is on record?
**A.** Its inhibition is 0%.

**Q.** With CCOC(=O)C1CCCN(C(=O)c2cc3c(C)nc4ccccc4c3o2)C1 (stereo not given) as the compound, how does the inhibition read?
**A.** Its inhibition is 7%.

**Q.** How did the inhibition turn out when COc1nnc(-c2ccc(C)c(S(=O)(=O)NCCO)c2)c2ccccc12 was run?
**A.** The inhibition was 3%.

**Q.** For CSCCC(NC(=O)OC(C)(C)C)C(=O)NC(CC(C)C)C(N)=O (stereo not drawn) (Boc-Met-Leu-NH2; configuration not given here), which inhibition is on record?
**A.** Its inhibition is 0%.

**Q.** How did the inhibition turn out when COc1ccc(S(=O)(=O)N2CCCC2C(=O)Nc2ccc(O)cc2)cc1 (stereo not given) was run?
**A.** Its inhibition is 0%.

**Q.** COc1ccc(C2=NO[C@@H]3C(=O)N(c4ccc5c(c4)OCCO5)C(=O)[C@H]23)cc1OC was tested. Which inhibition did it give?
**A.** The inhibition was 3%.

**Q.** Which inhibition does the source give for CCc1nnc(NC(=O)CSc2nc3ccccc3s2)s1 here?
**A.** Its inhibition is 2%.

**Q.** For COCCN(C(=O)CCC(=O)Nc1ccccn1)C(C(=O)NC1CCCC1)c1ccc(OC)cc1 (stereo not given), which inhibition is on record?
**A.** Its inhibition is 0%.

**Q.** How did the inhibition turn out when COc1cc(C(=O)N2CCN(c3cc(Cl)ccc3Cl)CC2)cc(OC)c1OC was run?
**A.** The inhibition was 1%.

**Q.** Which inhibition does the source give for Clc1ccc(Cl)c(-c2nn3c(COc4ccccc4)nnc3s2)c1 here?
**A.** The inhibition was 4%.

**Q.** Which inhibition does the source give for COc1ccc(-c2cc3n(n2)CCc2nc4ccccc4n2-3)cc1 here?
**A.** Its inhibition is 0%.

**Q.** With CCCCC(c1nnnn1C1CCCC1)N1CCN(C2CCCCC2)CC1 (stereo not given) as the compound, how does the inhibition read?
**A.** Its inhibition is 1%.

**Q.** For O=C1NC2(Nc3ccccc31)C(=O)Nc1ccccc12 (stereo not given), which inhibition is on record?
**A.** Its inhibition is 0%.

**Q.** CCn1nnc(NC(=O)c2ccccc2Br)n1 was tested. Which inhibition did it give?
**A.** Its inhibition is 0%.

**Q.** Which inhibition does the source give for COc1ccc(-n2ncc3c(N4CCN(c5cccc(C)c5C)CC4)ncnc32)cc1 here?
**A.** The inhibition was 0%.

**Q.** With CCCOc1cc(C)c(S(=O)(=O)N2CCN(C)CC2)cc1C as the compound, how does the inhibition read?
**A.** The inhibition was 4%.

**Q.** With CN(C(=O)c1ccc2c(=O)n3c(nc2c1)CCCCC3)c1ccccc1 as the compound, how does the inhibition read?
**A.** Its inhibition is 4%.
